ALOX15B inhib = qHTS Assay for Inhibitors of 15-hLO-2 (15-human lipoxygenase 2); Polyunsaturated fatty acid lipoxygenase ALOX15B (Homo sapiens), O15296; purified 15hLO-2, xylenol orange hydroperoxide absorbance; Potency, µM (series often up to 57.1 µM), inactives show at the top dose activity change, negative = inhibition, hits mostly inhibitors; 110,000 compounds, 0.56% hits; AID 881, 2007; note: potency is the fitted concentration of half-maximal effect; nearly all actives have a fitted effect of over 60% in size
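Screening format was qHTS against 50 nM purified 15hLO-2 in Hepes pH 7.5 with detergent. Activity follows hydroperoxide formation from 45 uM arachidonic acid, measured as 573:405 nm absorbance ratio of the ferric-xylenol orange complex.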
IMPase cell inh = qHTS Assay for Identifying the Cell-Membrane Permeable IMPase Inhibitors. CHO-M1 cells, IP1 accumulation, HTRF TR-FRET ratio. inhibition (IP1 accumulation), % at 46.1 µM. Inositol monophosphatase 1 (Rattus norvegicus), P97697. 120,000 tested, under 10 active. AID 901, 2007; active = well fitted curve in the direction sought with a large enough effect in the signal ratio, not every such curve was filed as active; inconclusive = small, poorly fitted or top-dose-only effect, or a change in a side signal; inactive = no such curve, though single readings can be large or run the other way; the % refers to the signal ratio;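 note: cells stimulated with carbachol in lithium chloride buffer; plate controls were DMSO basal wells for no effect and reference inhibitor wells for full effect; higher means more IMPase inhibition seen as more IP1 and lower FRET ratio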
Target sequence (P97697 whole entry, looked up): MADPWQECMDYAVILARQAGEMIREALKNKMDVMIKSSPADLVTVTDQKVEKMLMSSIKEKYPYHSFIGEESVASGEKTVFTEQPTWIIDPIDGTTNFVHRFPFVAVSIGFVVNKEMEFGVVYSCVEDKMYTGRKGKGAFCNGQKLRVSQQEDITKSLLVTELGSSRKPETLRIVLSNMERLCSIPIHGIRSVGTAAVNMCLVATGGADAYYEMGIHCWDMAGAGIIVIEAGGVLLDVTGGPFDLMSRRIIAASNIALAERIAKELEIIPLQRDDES
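Seeded CHO-M1 cells were dosed with compound at up to 46 uM, stimulated with carbachol for 30 min, then lysed in IP-One detection reagents. Higher IP1 lowers the TR-FRET signal.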
HPGD inh = qHTS Assay for Inhibitors of HPGD (15-Hydroxyprostaglandin Dehydrogenase); purified HPGD, NADH fluorescence kinetic, PGE2 substrate; Potency, µM, inactives show top-dose activity change, negative = inhibition, most hits filed as inhibitors; 150,000 compounds, 4.3% hits; active = well fitted inhibition curve with a large enough effect, not every such curve was filed as active; inconclusive = small, poorly fitted or top-dose-only effect, or another doubt; inactive = no such curve, though single readings can be large or run the other way; note: potency is the fitted concentration of half-maximal effect
Target sequence (P15428 whole entry, looked up): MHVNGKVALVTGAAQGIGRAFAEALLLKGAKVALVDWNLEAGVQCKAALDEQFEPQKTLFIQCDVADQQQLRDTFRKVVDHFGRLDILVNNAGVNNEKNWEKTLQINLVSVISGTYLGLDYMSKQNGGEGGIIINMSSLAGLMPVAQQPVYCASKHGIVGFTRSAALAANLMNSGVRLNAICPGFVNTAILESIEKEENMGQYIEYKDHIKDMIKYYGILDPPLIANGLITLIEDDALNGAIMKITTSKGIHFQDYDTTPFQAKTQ
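NADH formation kinetics: reaction with 30 uM PGE2 and 1 mM NAD+ (final), 20 nM enzyme, Tris-HCl pH 8 with Tween 20, after 15 min compound preincubation at room temperature. Fluorescence change, last versus first of five reads.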
IMPase Li inh = qHTS Assay for Identifying the Cell-Membrane Permeable IMPase Inhibitors: Potentiation with Lithium | CHO-M1 cells, IP1 TR-FRET (IP-One), carbachol + lithium | Potency, µM (doses to about 59.4 µM), for the others: top-dose activity, negative = IMPase inhibition, hits mostly inhibitors | 210,000 compounds, 0.35% hits | AID 1457, 2008;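 note: IP1 builds up when IMPase is blocked and the TR-FRET signal falls; potency is the fitted concentration of half-maximal effect; plate controls were basal vehicle for no effect and high inhibitor control for full effect; nearly all actives have a fitted effect of over 50% in size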
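Lithium-sensitised IP1 accumulation assay; M1-expressing CHO cells treated 30 min at 37C with compound. Competitive antibody detection by time-resolved FRET followed a 10 min room-temperature lysis step.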
PNC assembly inh = High Content Assay for Compounds that inhibit the Assembly of the Perinucleolar Compartment; PC3M PTB-GFP, PNC prevalence imaging, 16 h; stronger effect = lower value; activity change (PNC), negative = inhibition, % at 10 µM; 140,000 compounds, 3.1% hits; AID 2417, 2010;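 active = readout at or below -70, meaning at least 70% loss of cells showing the perinucleolar compartment, a nuclear body marking cancer cells; inconclusive = readout between -30 and a set limit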;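 note: plate controls were DMSO wells for no effect and camptothecin positive control wells for full effect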
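Read-out is percentage of cells bearing a perinucleolar compartment, from automated 20x imaging of fixed, Hoechst-stained PC3M PTB-GFP cells. Cells were seeded 4 h, then exposed 16 h to compound (23 nl of library stock) in duplicate plates.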
ALOX12 inhib = qHTS Assay for Inhibitors of 12-hLO (12-human lipoxygenase) | Polyunsaturated fatty acid lipoxygenase ALOX12 (Homo sapiens), P18054 | purified 12-hLO, xylenol orange hydroperoxide absorbance | Potency, µM (top dose mostly 57.1 µM), without a hit: at the top dose activity change, negative = inhibition, hits mostly inhibitors | 150,000 compounds, 0.12% hits | AID 1452, 2008; note: potency is the fitted concentration of half-maximal effect; nearly all actives have a fitted effect of over 55% in size
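Xylenol orange chromogenic assay: hydroperoxide from 12hLO oxidises Fe(II), giving red-shifted Fe(III)-XO absorbance. Conditions: 150 nM enzyme, 40 uM arachidonic acid, 25 mM Hepes pH 7.0, 0.01% Triton X-100, 30 min, room temperature.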
* = called active by the depositor; ? = inconclusive; · = no result given; [ ] = remark or other dose. Shown are actives, neighbours in structure and some others; about 5.3% of the full set was active somewhere. Unless noted, calls come from the whole dose curve; as a rule, active = well fitted curve in the direction sought with a large enough effect; inconclusive = small, poorly fitted or top-dose-only effect, or another doubt; inactive = no such curve, though single readings can be large; an effect the other way counts as inactive or inconclusive. Unless noted, % is set by controls: 0 for no effect and ±100 for the full control effect.

SMILES	ALOX15B inhib	IMPase cell inh	HPGD inh	IMPase Li inh	PNC assembly inh	ALOX12 inhib
Cc1ccc(-c2nn(-c3cc(Cl)ccc3[N+](=O)[O-])c(=O)c3ccccc23)cc1C	-10%	9	-23%	-3%[38.3 µM]	35	5%
Cc1cc2c(ncn2C)c(NS(=O)(=O)c2ccccc2Cl)c1C	9%[11.4 µM]	-3[1.84 µM]	-2%	56%[38.3 µM]	-83*	2%
COc1cc(/C=C(\C#N)c2[nH]nc(N)c2C#N)cc(OC)c1O	-20%	16	16µM*	49%[38.3 µM]	6	2%
COC(=O)N/N=C\C=C\c1ccc2c(c1)OCO2	12%	-1	-5%	-5%[38.3 µM]	42	6%
N#Cc1cccc(NC(=O)CSc2ccc3c4c(cccc24)C(=O)c2ccccc2-3)c1	13µM*	-21	-29%	?	?	-2%
CC(=O)c1cnc2cc(-c3ccc(C)cc3)nn2c1C	·	0	?	-2%	-100*	1%
CC(=O)N1CCN(C(=S)c2ccc([N+](=O)[O-])cc2)CC1	-8%	3	32µM*	13%[38.3 µM]	14	0%
O=C(COC(=O)c1cccs1)c1ccc2c(c1)OCCO2	-13%	-7	16µM*	42%[38.3 µM]	-19	2%
O=C(c1ccc2ccccc2n1)N1CCN(c2ccccc2)CC1	-18%	-3	1%	6%	42	-1%
Cc1csc(SCC(=O)NCc2cccc(Cl)c2)n1	·	·	·	11%	·	·
COc1ccc(C(=O)Oc2ccc(C(C)=O)cc2)c(OC)c1	-4%	12	-1%	12%[38.3 µM]	-83*	-6%
CCCOC(=O)c1ccc(NS(=O)(=O)c2cccs2)cc1	1%	3	18µM*	-10%[38.3 µM]	?	3%
CC(CCc1ccco1)NC(=O)CSc1cc(=O)n(C)c2ccccc12 (configuration not stated)	5%	0	25µM*	-5%[38.3 µM]	?	-3%
Cc1ccc(C(=O)c2cc([N+](=O)[O-])ccc2N2CCCCC2)cc1	·	·	-9%	12%	-110*	-1%
O=Cc1c[nH]c2ccc(S(=O)(=O)N3CCOCC3)cc12	·	·	-11%	-12%	2	-2%
CCOC(=O)Nc1ccc(C(N)=O)cc1	0%	10	-3%	-16%[38.3 µM]	-21	-5%
CC(C)(C)c1ccc(/C=C/C(=O)c2ccc(NC3=NCCCS3)cc2)cc1	·	3	20µM*	-16%	-1	-24%
Cc1ccc(NC(=O)c2ccccc2NS(=O)(=O)c2ccc(Cl)s2)cc1	·	·	-6%	9%	-82*	-3%
CCCn1c(-c2ccc(F)cc2)nc2c(N3CCN(C)CC3)nc(C)nc21	4%	·	-25%	-1%	·	0%
O=C(O)/C=C\C(=O)Nc1ccccc1F	·	0	-4%	-4%	-119*	3%
COc1cccc(C(=O)COc2ccc3c(C)c(Cc4ccccc4)c(=O)oc3c2C)c1	·	·	-10%	3%	-100*	-2%
Cc1cc2ccccc2n1CCNC(=O)C(C)Oc1ccccc1 (configuration not stated)	-7%	-20	-15%	10%[38.3 µM]	-108*	-14%
Cc1oc2cc(O)cc(C)c2c(=O)c1-c1cnn(-c2ccccc2)c1	3%[2.29 µM]	9	?	16%[38.3 µM]	-115*	-11%
Cc1ccccc1C(=O)Nc1ccc(-c2nc3ccc(C(=O)c4ccccc4)cc3[nH]2)cc1	18%	3	?	-19%[38.3 µM]	-6	2%
CCCCc1ccc(NC(=S)Nc2ccc(Cl)c(S(=O)(=O)N(C)C)c2)cc1	·	·	-12%	2%	-119*	-7%
SMILES	ALOX15B inhib	IMPase cell inh	HPGD inh	IMPase Li inh	PNC assembly inh	ALOX12 inhib
COc1ccc(N(C(=O)c2cnccn2)C(C(=O)NC2CCCCC2)c2ccc(O)cc2)cc1 (configuration not stated)	·	·	·	0%	·	·
C=CCN1C(=O)CS/C1=N\N=C\c1cccc([N+](=O)[O-])c1	·	·	·	-8%	·	·
CCCC(=O)Nc1cc(Cl)ccc1N1CCN(C(=O)CC)CC1	0%	16	5%	14%[38.3 µM]	?	5%
O=C(CCSCc1cccc(Cl)c1)NC1CCCC1	·	8	14µM*	0%	-14	-7%
O=C(CSc1nc2ccccc2[nH]1)NC1CCCc2ccccc21 (configuration not stated)	·	0	-8%	8%	?	0%
Oc1ccc(Cl)cc1C1=Nc2ccccc2N=C(c2ccco2)C1	·	8	-13%	?	-100*	1%
CN(C)/C=C1/C(=O)N(c2ccc([N+](=O)[O-])cc2)N=C1c1ccccc1	·	·	-15%	8%	?	-10%
CN(Cc1nc(-c2cccnc2)no1)S(=O)(=O)c1ccc(Br)cc1	0%	2	?	22%[38.3 µM]	-21	-4%
O=C(Cn1nnc(-c2ccccc2F)n1)Nc1ccc(C(=O)N2CCOCC2)cc1	-17%[11.4 µM]	-2[1.84 µM]	40µM*	10%[38.3 µM]	-11	9%
Cc1cc(OC(=O)CNC(=O)OC(C)(C)C)c2c(C)cc(=O)oc2c1	0%	-15	18µM*	?	17	-6%
Cc1ccc(-c2nc3cccnc3o2)cc1NC(=O)COc1ccc(Cl)cc1C	?	?	?	6.3µM*	9	5%
CC1CCC(NC(=O)c2ccc(CNc3c(NC4CCCCC4)c(=O)c3=O)cc2)CC1 (configuration not stated)	·	·	?	-1%	23	-5%
COc1ccc(/C=C/c2ccncc2)cc1OC	·	?	?	5%	-97*	-3%
CCC(C)[C@H](NC(=O)Nc1ccc(C(C)=O)cc1)C(=O)OC (some centres not stated)	-10%	-4	-9%	-7%[38.3 µM]	-82*	3%
FC(F)(F)c1ccccc1C1C2=C(Nc3ncnn31)c1ccccc1CCC2 (configuration not stated)	26%	2	-7%	19%[38.3 µM]	13	-11%
Cc1cc(=O)oc2cc(OCC(=O)NCc3ccco3)ccc12	·	-6	?	1%	-100*	5%
CCOc1cc(NC(=S)NCCCN2CCOCC2)c(OCC)cc1NC(=O)C1CC1	·	·	-8%	2%	13	-4%
CCOC(=O)c1ccc(NC(=O)CN2C(=O)CSC2=O)cc1	0%	-1	-14%	-11%[38.3 µM]	-90*	3%
CN(C)/C=N/c1sc2c(c1C#N)CCCCC2	·	·	-24%	-3%	-11	1%
Cc1ccc(C)c(NC(=O)CN(C)C(=O)[C@@H](NC(=O)c2ccc(C(C)(C)C)cc2)C(C)C)c1	·	-3	-6%	28%	-98*	-3%
COc1ccc(N2C(=O)CC(Sc3nnc(-c4ccccc4)o3)C2=O)cc1 (configuration not stated)	-23%	?	22µM*	8.9µM*	?	-10%
CCCOc1ccc(OCCSc2nnc(N)s2)cc1	-9%	1	5µM*	15%[38.3 µM]	20	3%

Source: PubChem BioAssay (National Center for Advancing Translational Sciences (NCATS))
